From PubChem
Only some compounds are listed: those with a hit (about 4.1% of all), similar ones and a draw of the others.
hgDAF-12 ag: agonists of H. glycines DAF-12 nuclear receptor. HEK293 GAL4-hgDAF12 UAS-luciferase reporter, agonist luminescence; normalized to butyrate control. activation, % at 6.8 µM. 370,000 tested, 1.8% active. AID 687014;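 active = activation above a cutoff set at the mean of all screened compounds plus 3 SD, cut at about 10% in these data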;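 also: 0% = DMSO wells and 100% = sodium butyrate wells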
ssDAF12 agonist: activators of S. stercoralis DAF-12 nuclear receptor. 370,000 tested, 1% active. HEK293 ssDAF-12/GRIP1 lit1-tk-luc reporter, luminescence; % of 3 µM dafachronic acid response. activation, % at 6.8 µM;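 active = activation above the mean over all tested compounds plus 3 SD, cut at about 0.9% in these data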;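 also: 0% = DMSO-only wells and 100% = 3 µM delta7-dafachronic acid wells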
DAX1 inh-1: inhibits human nuclear receptor DAX1; P51843; HEK293 Gal4-DAX1 luciferase reporter, luminescence; inhibition, % at 6.75 µM; 340,000 tested, 0.99% active; AID 504766;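 active = inhibition above the mean over all tested compounds plus 3 SD, cut at about 4.2% in these data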;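 also: 0% = DAX1-transfected cells with DMSO and 100% = empty-vector control cells with DMSO; inhibition shows as a rise in luminescence from relieved DAX1 repression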
Target sequence (P51843 207-470 limits assumed): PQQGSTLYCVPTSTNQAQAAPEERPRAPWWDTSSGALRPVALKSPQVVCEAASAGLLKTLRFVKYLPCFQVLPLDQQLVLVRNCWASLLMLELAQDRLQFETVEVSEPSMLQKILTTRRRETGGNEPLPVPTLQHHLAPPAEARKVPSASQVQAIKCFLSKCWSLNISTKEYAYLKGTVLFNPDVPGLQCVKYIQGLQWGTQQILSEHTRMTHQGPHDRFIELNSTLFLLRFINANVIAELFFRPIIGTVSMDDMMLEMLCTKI
hcDAF-12 act: H. contortus DAF-12 activation, primary screen | activation, % at 6.8 µM | HEK293 hcDAF-12 lit1-tk-luc reporter, luminescence; 0% DMSO, 100% Δ7-dafachronic acid | 370,000 tested, 1.4% active;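 active = activation above the mean of all tested compounds plus 3 SD, cut at about 5.5% in these data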;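 also: 100% = response to 3 µM Δ7-dafachronic acid high control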
DAX1 inh-2: inhibitors of DAX1 repression of SF-1 activated StAR promoter; 370,000 tested, 1.1% active; inhibition, % at 6.8 µM; HEK293T StAR-luciferase reporter, SF-1/DAX-1 repression relief; AID 652010;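 active = inhibition above the mean over all tested compounds plus 3 SD, cut at about 3.6% in these data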;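 also: 0% = DAX-1 cells with DMSO and 100% = cells lacking DAX-1 with DMSO; higher inhibition means more luminescence from relief of DAX-1 repression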
DAX1 conf: NR0B1 (human) inhibition, confirmation; HEK293T StAR-promoter luciferase reporter, SF-1/DAX-1 repression; shares compounds with DAX1 inh-2; AID 652134; inhibition, % at 6.8 µM; 2,400 tested, 87% active;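 active = inhibition above the average of every tested compound plus 3 SD, cut at about 3.8% in these data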;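 also: 0% = DAX-1 cells with DMSO and 100% = no DAX-1 control cells with DMSO; active compounds raise luminescence by relieving repression of the StAR reporter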
SF1 AF2mut Luc: counter-screen for DAX1 inhibitors: nonselective inhibitors with SF-1 AF2 mutant | 2,400 tested, 78% active | HEK293 StAR-luciferase, luminescence | inhibition, % at 6.8 µM | shares compounds with DAX1 inh-2;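 active = inhibition above the mean of all tested compounds plus 3 SD, cut at about 3% in these data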;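 also: 0% = DAX-1 transfected cells with DMSO and 100% = cells without DAX-1 with DMSO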
LXR ag: activates human LXR-beta, counter-screen for hcDAF-12 agonists; 3,400 tested, under 10 active; activation, % at 6.8 µM; shares compounds with hcDAF-12 act; AID 743027; HEK293 Gal4-LXR tk-luc reporter, luminescence, 24 h; normalized: DMSO 0%, positive control 100%;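 active = mean percent activation of the reporter above a cutoff set as the average over tested compounds plus their standard deviation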
hcDAF12 conf: hcDAF-12 agonism, confirmation assay; activation, % at 6.8 µM; HEK293 hcDAF-12 lit1-tk-luc reporter, luminescence; % of Δ7-dafachronic acid response; 3,400 tested, 61% active; shares compounds with hcDAF-12 act;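 active = mean activation across triplicate tests above the threshold derived from the earlier primary screen, cut at about 5.5% in these data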;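 also: 0% = DMSO only wells and 100% = 3 µM Δ7-dafachronic acid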
hgDAF12 conf: confirmation of H. glycines DAF-12 agonists | HEK293 GAL4-hgDAF12 luciferase reporter, agonist mode; percent of butyrate response | activation, % at 6.8 µM | shares compounds with hgDAF-12 ag | AID 743050 | 3,300 tested, 80% active;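 active = mean activation over triplicate wells above the hit cutoff derived from the earlier primary screen, cut at about 11% in these data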;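 also: 0% = DMSO low control and 100% = 2 mM sodium butyrate high control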
LXRb DAF12 ctr: counter-screen for DAF-12 agonists: agonists of human LXR-beta | 3,300 tested, under 10 active | AID 743051 | shares compounds with hgDAF-12 ag | HEK293 Gal4-LXR luciferase reporter, 24 h | activation, % at 6.8 µM;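 active = mean activation of the triplicate above a set limit carried over from the primary screen, none filed active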
Starred values were filed as active, the others as inactive.

`O=C(Nc1nc2ccccc2[nH]1)C1CCCC1` gave hgDAF-12 ag 15*, ssDAF12 agonist 0, DAX1 inh-1 1, hcDAF-12 act 4, DAX1 inh-2 4.9*, DAX1 conf 6.5*, SF1 AF2mut Luc 5.7*, hgDAF12 conf 13* and LXRb DAF12 ctr 1.
O=C(O)CC/C(=N/NC(=O)c1cccs1)c1ccccc1 was read as hgDAF-12 ag 14*, ssDAF12 agonist 1, DAX1 inh-1 3, hcDAF-12 act 9.6*, DAX1 inh-2 5.8*, DAX1 conf 3.8*, SF1 AF2mut Luc 3.3*, LXR ag 0, hcDAF12 conf 2, hgDAF12 conf 11* and LXRb DAF12 ctr 0.
`O=C(CSc1nnc(-c2cccnc2)n1Cc1ccco1)Nc1ccc(Cl)c(Cl)c1` gave hgDAF-12 ag -1, ssDAF12 agonist -1, hcDAF-12 act -4 and DAX1 inh-2 -1.
For C/C(=N\OCc1ccc(C#N)cc1)c1ccc(S(=O)(=O)N(C)C)cc1 the results were hgDAF-12 ag 2, ssDAF12 agonist -1, DAX1 inh-1 1, hcDAF-12 act 1 and DAX1 inh-2 0.
`COc1ccc(C(=O)Nc2ccc3c(c2)OCCO3)cc1` gave hgDAF-12 ag 15*, ssDAF12 agonist 1.4*, DAX1 inh-1 -1, hcDAF-12 act 5.8*, DAX1 inh-2 4.7*, DAX1 conf 14*, SF1 AF2mut Luc 5.2*, hgDAF12 conf 15* and LXRb DAF12 ctr 1.
`Fc1ccc(-c2nc3ccc(Br)cn3c2Cc2ccccc2)cc1` gave hgDAF-12 ag 3, ssDAF12 agonist -1, DAX1 inh-1 2, hcDAF-12 act -1 and DAX1 inh-2 2.
O=C(NC1=N[C@@]2(C=C3CCCCC3n3c(=O)n(-c4ccccc4)c(=O)n32)CN1Cc1ccccc1)c1ccccc1 (some centres not stated) was read as hgDAF-12 ag 0, ssDAF12 agonist -2, hcDAF-12 act -1 and DAX1 inh-2 -2.
`COC(=O)[C@@H](Cc1ccccc1)N[C@H](/C=C/c1ccccc1)[C@@H](O)Cc1ccccc1` gave hgDAF-12 ag -4, ssDAF12 agonist -1, hcDAF-12 act -2 and DAX1 inh-2 -1.
Nn1c(SCc2c(Cl)cccc2Cl)nnc1-c1n[nH]c2c1CCC2 was read as hgDAF-12 ag 0, ssDAF12 agonist -1, hcDAF-12 act -4 and DAX1 inh-2 0.
Screening Cc1ccc2nc(-c3ccc(NC(=O)CCN4C(=O)c5ccccc5C4=O)cc3)sc2c1 returned hgDAF-12 ag 17*, ssDAF12 agonist 0.9*, DAX1 inh-1 0, hcDAF-12 act 8.7*, DAX1 inh-2 5.9*, DAX1 conf 15*, SF1 AF2mut Luc 4.5*, LXR ag 2, hcDAF12 conf 8.3*, hgDAF12 conf 21* and LXRb DAF12 ctr 1.
Screening COc1ccc2oc(=N)c(C(=O)Nc3ccc(F)cc3)cc2c1 returned hgDAF-12 ag -1, ssDAF12 agonist 0, DAX1 inh-1 -1, hcDAF-12 act 0 and DAX1 inh-2 0.
